Screening results from PubChem.
Shown are actives, neighbours in structure and some others; about 7.4% of the full set was active somewhere.
ELG1 genotoxic: qHTS screen for small molecules that induce genotoxicity in human embryonic kidney (HEK293T) cells expressing luciferase-tagged ELG1. HEK293T ELG1-luciferase reporter, luminescence, 16 h. AID 504466, 2011. Potency, µM (series often up to 46 µM), for the others: at the highest dose activity change, positive = activation, hits mostly activators. 1.3% of 330,000 active; further: % of control where 0% means no effect; nearly all actives have a fitted effect of over 60% in size
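After overnight (16 hr) compound treatment at 37 °C, ELG1-luciferase HEK293T cells were lysed with ONE-Glo; luminescence quantified 30 min later at room temperature.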
FLuc modulator: qHTS profiling assay for firefly luciferase inhibitor/activator using purifed enzyme and Km concentrations of substrates (counterscreen for miR-21 project); Luciferin 4-monooxygenase (Photinus pyralis), P08659; purified FLuc, Km substrates, luminescence inhibition; Potency, µM (series often up to 57.5 µM), for the others: top-dose activity change, negative = inhibition, hits mostly inhibitors; 6.9% of 360,000 active;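 further: plate controls were vehicle for no effect and reference inhibitor for full effect; nearly all actives have a fitted effect of over 55% in size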
Target sequence (P08659 whole entry, looked up): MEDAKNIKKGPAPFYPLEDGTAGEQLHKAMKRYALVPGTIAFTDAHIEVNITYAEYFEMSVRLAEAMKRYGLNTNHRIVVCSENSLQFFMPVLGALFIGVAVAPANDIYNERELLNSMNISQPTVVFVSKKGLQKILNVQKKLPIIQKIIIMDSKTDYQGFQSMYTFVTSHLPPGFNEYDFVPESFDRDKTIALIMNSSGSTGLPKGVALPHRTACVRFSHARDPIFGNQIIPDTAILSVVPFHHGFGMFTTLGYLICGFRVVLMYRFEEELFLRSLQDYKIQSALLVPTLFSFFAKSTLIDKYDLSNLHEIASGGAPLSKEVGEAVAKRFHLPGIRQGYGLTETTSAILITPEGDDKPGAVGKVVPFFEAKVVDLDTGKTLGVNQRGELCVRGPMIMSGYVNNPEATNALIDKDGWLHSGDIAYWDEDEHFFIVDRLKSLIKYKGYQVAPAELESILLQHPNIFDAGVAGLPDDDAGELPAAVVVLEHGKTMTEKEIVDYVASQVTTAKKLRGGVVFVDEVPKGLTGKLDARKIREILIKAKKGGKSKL
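Purified P. pyralis luciferase (10nM final) with 10uM D-luciferin and 10uM ATP (Km levels) in 50mM Tris acetate pH 7.5, 10mM Mg acetate, 0.01% Tween-20, 0.05% BSA; qHTS 6-point titration, ~60 µM downward; luminescence read.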
Rab9 prom act: qHTS Assay for Rab9 Promoter Activators | Huh7 Rab9 promoter-luciferase reporter, luminescence, 24 h | Potency, µM (highest dose often 9.22 µM), for the others: at the highest dose activation, negative = inhibition, actives largely listed as activators | 2.8% of 320,000 active | AID 485297, 2010; further: % of control where 0% means no effect; nearly all actives have a fitted effect of over 60% in size
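Measured in stably transfected Huh7 cells bearing a Rab9 promoter–luciferase construct: 24 h compound treatment at 37 °C, followed by luminescence detection.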
Luc counter: Counterscreen for Luciferase (Kinase-Glo TM) Inhibition | Kinase-Glo luciferase, ATP luminescence, 8 min | Luciferin 4-monooxygenase (Photuris pensylvanica), Q27757 | 0.28% of 200,000 active | Potency, µM (titrated, usually from 38.3 µM), inactives show top-dose activity change, negative = inhibition, most hits filed as inhibitors; further: on the % scale 0 is the no-effect control and ±100 the full control effect; nearly all actives have a fitted effect of over 60% in size
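Luminescence was the read-out, taken after 8-minute incubation at ambient temperature. Luciferase turned over luciferin with 10 uM ATP in imidazole pH 7.2 buffer containing KCl, MgCl2, Tween 20 and BSA.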
NPC1 promoter act: qHTS Assay for NPC1 Promoter Activators; Huh7 NPC1 promoter luciferase reporter, 24 h; Potency, µM (titrated, usually from 9.22 µM), for inactives: at the top dose activation, actives largely listed as activators; 2.4% of 320,000 active; further: % of control where 0% means no effect; nearly all actives have a fitted effect of over 60% in size
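In 1536-well qHTS, Huh7 cells harboring an NPC1 promoter–luciferase construct received compound for 24 h; activation was quantified by luminescence following luciferase reagent addition.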
SMN2 splice enh: qHTS Assay for Enhancers of SMN2 Splice Variant Expression; HEK293 SMN2-luciferase splicing reporter, luminescence, 30-36 h; Potency, µM (titrated, usually from 46.1 µM), for inactives: top-dose activity change, positive = activation, most hits filed as activators; 2.8% of 210,000 active; further: % of control where 0% means no effect; nearly all actives have a fitted effect of over 55% in size
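HEK293 cells carry an SMN2 minigene-luciferase reporter in which exon 7 inclusion puts luciferase in frame. Cells were seeded at 2000 cells/well, attached for 10-12 hours, then exposed to compounds for 30-36 hours at 37C before ONE-Glo luminescence.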
* = called active by the depositor; ? = inconclusive; nt = no result shown; [ ] = another dose, or the depositor's remark. The call rests on the fitted dose curve; in most records, active means well fitted curve in the direction sought with a large enough effect; inconclusive means small, poorly fitted or top-dose-only effect, or another doubt; inactive means no such curve, though single readings can be large; an effect the other way counts as inactive or inconclusive. Potency means the concentration at half of the fitted maximal effect.

SMILES | ELG1 genotoxic | FLuc modulator | Rab9 prom act | Luc counter | NPC1 promoter act | SMN2 splice enh
CCc1nnc(NS(=O)(=O)c2ccc(N/C=C\C(=O)c3cccc4ccccc34)cc2)s1 | 1% | -5% | -1% | 3% | 0% | 10%
Cc1ccc(C)c(NC(=O)CSc2c(C)cnc3c2c(=O)n(C)c(=O)n3C)c1 | nt | -2% | nt | nt | nt | nt
c1ccc2c(c1)oc1c(Nc3ccc4c(c3)OCCO4)ncnc12 | 13% | 2.4µM* | 1.6µM* | -21% | ? | 2.8µM*
O=C(CSc1nnc(-c2ccccc2)c(-c2ccccc2)n1)Nc1ccccc1Cl | nt | -14% | nt | nt | nt | nt
Cc1cc(O)c(C(=O)/C=C/c2ccc(C(C)C)cc2)c(=O)o1 | ? | 3.4µM* | 2.8µM* | nt | ? | nt
O=C(Nc1ccc2nn(-c3ccccc3)nc2c1)c1cccs1 | ? | -11%[2.3 µM] | 3.5µM* | -3% | ? | ?
CCOc1ccc(CCNC(=O)c2cc3cccc4c3n2CCS4)cc1 | nt | -13% | nt | nt | nt | nt
Cc1ccc(S(=O)(=O)Nc2nc(C)c(C(=O)Nc3ccccc3)s2)cc1 | -1% | -18% | 1% | 4% | -3% | ?
C/C(=N\NC(=O)COc1ccc2ccccc2c1)c1cccs1 | -6% | ? | 2% | nt | -1% | nt
Cc1cc(=O)[nH]c(N/N=C/c2ccc(-c3ccc(F)cc3)o2)n1 | 9% | 6µM* | ? | nt | 26% | nt
CSc1ccccc1-c1nnc(-c2ccc(Cl)cc2Cl)o1 | ? | 2.1µM* | 3.2µM* | -13% | ? | ?
Nc1ccc(N=Nc2ccccc2)c2cccnc12 | 16% | 21µM* | -17% | nt | 18% | nt
Cc1cc(C)c2oc(-c3cccc(N)c3)nc2c1 | ? | 3.8µM* | ? | nt | 3.5µM* | nt
Cc1cccc(C(=O)OCc2cc(=O)oc3c(C)c(C)ccc23)c1O | 9% | 1% | ? | nt | ? | nt
CSCCC(=O)N1CCC(n2nccc2NC(=O)c2ccc3c(c2)OCO3)CC1 | ? | 12µM* | 4µM* | nt | 2.8µM* | nt
N#CCCn1c(=O)c(-c2ccccc2)nc2cnc(Oc3ccccc3)nc21 | nt | nt | nt | 1% | nt | -6%
CCOC(=O)c1cccc(NC(=O)c2sc3nc[nH]c(=O)c3c2C)c1 | nt | 15µM* | nt | nt | nt | nt
O=C(O)C(Cc1cccs1)C(=O)O | nt | nt | nt | -4%[7.66 µM] | nt | -3%[9.22 µM]
CSc1cc2c(cc1C(F)(F)F)N(C(=O)Nc1cccnc1)CC2 | nt | nt | nt | 3% | nt | nt
Cc1ccc(/C=C2\Oc3cc(OCC(=O)NN)ccc3C2=O)o1 | 0% | 2.1µM* | -5% | nt | 1% | nt
COc1ccc(OC)c(CCNC(=O)c2cc3c(-c4ccccc4F)nn(C)c3s2)c1 | nt | 8% | nt | nt | nt | -73%
COc1ccc2c(c1)NC(=O)CC(c1ccccc1)=N2 | 16µM* | ? | 26% | 0% | ? | -2%
Cc1nc2nc(-c3ccc(Cl)cc3)[nH]n2c(=O)c1Cc1ccccc1 | ? | 3µM* | 27% | -1% | ? | ?
O=C(/C=C\c1ccc2c(c1)OCO2)NC1CC(=O)N(c2cccc(F)c2)C1 (stereo not given) | nt | -1% | nt | nt | nt | nt
CCCCCC(=O)Nc1nc2ccccc2[nH]1 | ? | 13µM* | ? | -3% | ? | 14µM*
SMILES | ELG1 genotoxic | FLuc modulator | Rab9 prom act | Luc counter | NPC1 promoter act | SMN2 splice enh
O=C(Nc1c(C(=O)Nc2cccc(F)c2)oc2ccccc12)c1ccc2c(c1)OCO2 | ? | 8.5µM* | 21% | -14% | 3% | 2%
CSc1ccccc1OCc1cc(C(=O)N2CCN(c3ccccc3)CC2C)no1 (stereo not given) | 13% | 15µM* | 4.5µM* | nt | ? | nt
CC(C)c1ccc(NC(=O)CSC2=Nc3ccccc3C3=NC(CC(=O)NCc4ccco4)C(=O)N23)cc1 (stereo not given) | nt | -8% | nt | nt | nt | nt
O=C(COc1ccccc1F)Nc1ccc2nc(SCC(=O)N3CCOCC3)sc2c1 | nt | 21µM* | nt | nt | nt | nt
Cc1cn2nc(N)c3ccccc3c2n1 | 2% | 0% | 0% | -1% | -12% | 1%
O=C(Nc1ccc(N2CCCC2)cc1)c1cccc(-c2cc3ccccc3oc2=O)c1 | -2% | 11µM* | 1% | 1% | 6% | -18%
O=C(CCCn1c2ccccc2c(=O)c2ccccc21)Nc1cccc(Cl)c1 | nt | ? | nt | nt | nt | -17%
COc1ccc(C2=C(N3CCN(c4cccc(C)c4C)CC3)c3ccccc3C2=O)cc1 | nt | -1% | nt | nt | nt | -11%
CCCC(=O)Nc1ccc(NC(=O)c2ccccc2F)cn1 | 8% | ? | ? | nt | ? | nt
Fc1cccc2sc(Nc3nnc(-c4ccccc4)o3)nc12 | ? | 3µM* | 3.2µM* | 4% | 2.5µM* | 3.2µM*
COc1ccc(C(=O)/C(=C/c2cccs2)c2nc3ccccc3o2)cc1 | ? | -12% | 3.5µM* | -1% | 4µM* | -72%
CCc1ccc(OCC(=O)Nc2cc(S(=O)(=O)CC)ccc2O)cc1 | -2% | 24µM* | -10% | -3% | -2% | -11%
COc1ccc(-c2cn3c(n2)sc2cc(C(=O)NCc4ccccc4)ccc23)cc1 | nt | 2% | nt | nt | nt | nt
CC1CCCC(C)N1C(=O)c1cc(-c2ccc3c(c2)OCO3)on1 (stereo not given) | -1% | 11µM* | 2µM* | nt | 2µM* | nt
O=C(N/N=C/C1CC=CCC1)c1cc(Br)ccc1O (stereo not given) | 1% | 13µM* | 1% | 0% | -1% | 6%
Cc1cccc(CNc2ncnc3ccc(-c4ccc5c(ccn5C)c4)cc23)c1 | nt | ? | -5% | nt | -3% | nt
CC(Cl)c1cc(-c2ncc(C(F)(F)F)cc2Cl)no1 (stereo not given) | 7% | ? | 2% | 0% | -2% | 7%
N#Cc1c[nH]n2c(NC3CCCCC3)c(-c3ccccc3F)nc12 | nt | -7% | nt | nt | nt | nt
COc1ccc(-n2nc3cc(C)c(NC(=O)c4ccc(C)cc4C)cc3n2)cc1Cl | nt | -2% | nt | nt | nt | 4%
Cn1c2ccccc2c(=O)c2cc(C#Cc3ccccn3)ccc21 | ? | 3µM* | 5µM* | nt | 2.5µM* | nt
O=C(/C=C\Nc1ccc2c(c1)OCO2)c1ccccn1 | ? | 0.076µM* | ? | 14µM* | ? | -62%
CC(=O)c1cccc(NC(=O)c2cc3c(s2)-c2c(C)cccc2OC3)c1 | nt | -6% | nt | nt | nt | -2%
CCOC(=O)c1c(-c2ccccc2)nc2c(C)cccn12 | -8% | ? | 1% | -3% | -4% | -12%
Cc1ccc(-c2nc3s/c(=C\c4ccco4)c(=O)n3n2)cc1 | -1% | 0.76µM* | 4% | -11% | -4% | 0%
Cc1cc(N2CCC(C)CC2)n2ncc(-c3ccccc3)c2n1 | 0.41µM* | 0.76µM* | 0.32µM* | -3% | 0.35µM* | -38%
COc1ccccc1N1CCN(C(=O)c2ccc(NC(C)=O)cc2)CC1 | -2% | 4% | 0% | 1% | -3% | -24%
